# Source: the supplement of paper PMC8728848
# The entries come from a sample that favours the strongest signals as a whole.
# B1: Lmo1413 (Listeria monocytogenes), Q8Y783 (protein)
# chain: MKHAKKSLFTFIIFMTILSITFNPFSAKAAPLMLNLPAPQVDQLYIGDDYITGKLQQEVPMHYPGNAAYVLFNNKQYNITDYTVENDVNFRLKLPKTLEAGDTLNYFTITGNVLDPVAYPGQESYKLAGPFSPIEKANIQVNYVDETNQTLATSDTLSGKLGETYTTSPKAIDGYQVKETPTNATGTYTTNTETIQINYVYEKTAVEGANVSVEYINEATNESIAPTETLSGKIGTTFQAEVKEIDGYELSQVPSNQSGTYTDQTQSVIFKYKKITTPDEVAKDVTVTYKDTKGNQLADPVILKGDIGSTFETEAKSFKGYKLTKTPSNHSSVFTSDSQEVEYVYSKDDAVITPPVTPVNPDKPIINPVKPVNPATSTVPNKNISKKNTTKTVNQTGKTSTALQLPKTGDSENNLPLIIGVSLLISGVYIFTTRRKRVK
# B2: GH98CBM (Clostridium perfringens) (protein)
# chain: EVYALEESRDVYLSDLDWLNATHGDDTKSKIVQKNHPFTPGNNNQSTKISLKMEDGSISEFEKGLGTIAGSPSTITYDISGAGVTKFFSYLGIDRSANPINEQYAKVDKIEVVVDGKVIYSTINQFPNGLTYETPAIKVDLNIPENAKRLQLKSYAGEKTWGDEVVYADAKFTAKGDFVN
# How the values were obtained:
# Assay in all cases: glycan array binding signal (z-score within array); higher = stronger binding
# Conditions in all cases: glycan notation: IUPAC condensed, linker removed
# Gal(a1-3)Gal = biological target: Gal(a1-3)Gal
# Procedure, shortened: (§1)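 The binding signal is a Z-score computed within each array. Data were drawn from 3228 arrays in the Consortium for Functional Glycomics database, restricted to those with a known protein sequence. Scores were averaged over arrays of the same protein sequence at different concentrations or buffers, and over linkers, and negative values can be taken as non-binding.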
# [1] = biological target: Gal(a1-3)Gal(b1-4)[Fuc(a1-3)]GlcNAc(b1-2)Man(a1-3)[Gal(a1-3)Gal(b1-4)[Fuc(a1-3)]GlcNAc(b1-2)Man(a1-6)]Man(b1-4)GlcNAc(b1-4)GlcNAc
# Procedure, shortened: as §1
# Gal(a1-3)GalNAc = biological target: Gal(a1-3)GalNAc
# Procedure, shortened: as §1
# [2] = biological target: Gal(b1-3)GalNAc(b1-3)Gal(a1-4)Gal(b1-4)Glc
# Procedure, shortened: as §1
# [3] = biological target: Gal(b1-3)GlcNAc(b1-2)Man(a1-3)[Gal(b1-3)GlcNAc(b1-2)Man(a1-6)]Man(b1-4)GlcNAc(b1-4)GlcNAc
# Procedure, shortened: as §1
# [4] = biological target: Gal(b1-3)GlcNAc(b1-3)Gal(b1-3)GlcNAc
# Procedure, shortened: as §1
# [5] = biological target: Gal(b1-3)GlcNAc(b1-3)Gal(b1-4)[Fuc(a1-3)]GlcNAc(b1-6)[Gal(b1-3)GlcNAc(b1-3)]Gal(b1-4)Glc
# Procedure, shortened: as §1
# [6] = biological target: Gal(b1-3)[Fuc(a1-4)]GlcNAc(b1-2)Man(a1-3)[Gal(b1-3)[Fuc(a1-4)]GlcNAc(b1-2)Man(a1-6)]Man(b1-4)GlcNAc(b1-4)GlcNAc
# Procedure, shortened: as §1
# [7] = biological target: Gal(b1-3)[Fuc(a1-4)]GlcNAc(b1-3)Gal(b1-3)[Fuc(a1-4)]GlcNAc
# Procedure, shortened: as §1
# [8] = biological target: Gal(b1-3)[Neu5Ac(b2-6)]GalNAc
# Procedure, shortened: as §1
# [9] = biological target: Gal(b1-4)GlcNAc(b1-2)Man(a1-3)Man(b1-4)GlcNAc(b1-4)GlcNAc
# Procedure, shortened: as §1
# [10] = biological target: Gal(b1-4)GlcNAc(b1-2)Man(a1-3)[Man(a1-6)]Man(b1-4)GlcNAc(b1-4)GlcNAc
# Procedure, shortened: as §1
# Gal4S(b1-4)GlcNAc = biological target: Gal4S(b1-4)GlcNAc
# Procedure, shortened: as §1
# Glc(a1-4)Glc = biological target: Glc(a1-4)Glc
# Procedure, shortened: as §1
# GlcA(b1-3)GlcNAc = biological target: GlcA(b1-3)GlcNAc
# Procedure, shortened: as §1
# GlcA(b1-6)Gal = biological target: GlcA(b1-6)Gal
# Procedure, shortened: as §1
# [11] = biological target: GlcNAc(a1-3)Gal(b1-4)GlcNAc
# Procedure, shortened: as §1
# [12] = biological target: GlcNAc(a1-4)Gal(b1-4)GlcNAc(b1-3)Gal(b1-4)Glc
# Procedure, shortened: as §1
# [13] = biological target: GlcNAc(a1-6)Gal(b1-4)GlcNAc
# Procedure, shortened: as §1
# [14] = biological target: GlcNAc(b1-2)Gal(b1-3)GalNAc
# Procedure, shortened: as §1
# [15] = biological target: GlcNAc(b1-4)GlcNAc(b1-4)GlcNAc
# Procedure, shortened: as §1
# Kdn(a2-6)Gal(b1-4)GlcNAc = biological target: Kdn(a2-6)Gal(b1-4)GlcNAc
# Procedure, shortened: as §1
# [16] = biological target: Man(a1-3)[Man(a1-6)]Man(b1-4)GlcNAc(b1-4)GlcNAc
# Procedure, shortened: as §1
# [17] = biological target: Neu5Ac(a2-3)Gal(b1-4)GlcNAc(b1-2)Man(a1-3)[Neu5Ac(a2-6)Gal(b1-4)GlcNAc(b1-2)Man(a1-6)]Man(b1-4)GlcNAc(b1-4)GlcNAc
# Procedure, shortened: as §1
# [18] = biological target: Neu5Ac(a2-3)Gal(b1-4)[Fuc(a1-3)]GlcNAc(b1-3)Gal(b1-4)[Fuc(a1-3)]GlcNAc(b1-3)Gal(b1-4)[Fuc(a1-3)]GlcNAc
# Procedure, shortened: as §1
# [19] = biological target: Neu5Ac(a2-6)Gal(b1-4)GlcNAc(b1-3)GalNAc
# Procedure, shortened: as §1
# [20] = biological target: Neu5Ac(a2-6)GlcNAc(b1-4)GlcNAc(b1-4)GlcNAc
# Procedure, shortened: as §1
# [21] = biological target: Neu5Ac9Ac(a2-6)Gal(b1-4)GlcNAc
# Procedure, shortened: as §1
# Neu5Gc(a2-3)Gal(b1-4)Glc = biological target: Neu5Gc(a2-3)Gal(b1-4)Glc
# Procedure, shortened: as §1
# [22] = biological target: Fuc(a1-2)[Gal(a1-3)]Gal(b1-4)Glc
# Procedure, shortened: as §1
# [23] = biological target: Fuc(a1-2)[GalNAc(a1-3)]Gal
# Procedure, shortened: as §1
# [24] = biological target: Fuc(a1-2)[GalNAc(a1-3)]Gal(b1-4)Glc
# Procedure, shortened: as §1
# [25] = biological target: Fuc(a1-2)[GalNAc(a1-3)]Gal(b1-4)GlcNAc
# Procedure, shortened: as §1
# [26] = biological target: Fuc(a1-2)[GalNAc(a1-3)]Gal(b1-4)[Fuc(a1-3)]GlcNAc
# Procedure, shortened: as §1
# [27] = biological target: Fuc(a1-2)[GalNAc(a1-4)]Gal(b1-4)GlcNAc
# Procedure, shortened: as §1
# [28] = biological target: Fuc(a1-3)[Gal(b1-4)]GlcNAc(b1-2)Man(a1-3)[Fuc(a1-3)[Gal(b1-4)]GlcNAc(b1-2)Man(a1-6)]Man(b1-4)GlcNAc(b1-4)GlcNAc
# Procedure, shortened: as §1
# [29] = biological target: Fuc(a1-3)[Gal(b1-4)]GlcNAc(b1-4)Gal(b1-4)[Fuc(a1-3)]GlcNAc(b1-4)Gal(b1-4)[Fuc(a1-3)]GlcNAc
# Procedure, shortened: as §1
# Fuc(b1-3)GlcNAc = biological target: Fuc(b1-3)GlcNAc
# Procedure, shortened: as §1
# GlcA(b1-3)Gal = biological target: GlcA(b1-3)Gal
# Procedure, shortened: as §1
# GlcNAc(b1-6)GalNAc = biological target: GlcNAc(b1-6)GalNAc
# Procedure, shortened: as §1
# GlcNAc3Prop(b1-4)GlcNAc = biological target: GlcNAc3Prop(b1-4)GlcNAc
# Procedure, shortened: as §1
# Man(b1-4)GlcNAc = biological target: Man(b1-4)GlcNAc
# Procedure, shortened: as §1
# [30] = biological target: Neu5Ac(a2-8)Neu5Ac(a2-8)Neu5Ac
# Procedure, shortened: as §1
binder,measurement,setting,value
B1,glycan array binding signal (z-score),Gal(a1-3)Gal,-0.219
same,glycan array binding signal (z-score),[1],0.065
same,glycan array binding signal (z-score),Gal(a1-3)GalNAc,-0.056
same,glycan array binding signal (z-score),[2],-0.2
same,glycan array binding signal (z-score),[3],-0.218
same,glycan array binding signal (z-score),[4],-0.215
same,glycan array binding signal (z-score),[5],-0.158
same,glycan array binding signal (z-score),[6],1.29
same,glycan array binding signal (z-score),[7],-0.139
same,glycan array binding signal (z-score),[8],2.02
same,glycan array binding signal (z-score),[9],-0.199
same,glycan array binding signal (z-score),[10],-0.229
same,glycan array binding signal (z-score),Gal4S(b1-4)GlcNAc,-0.075
same,glycan array binding signal (z-score),Glc(a1-4)Glc,2.23
same,glycan array binding signal (z-score),GlcA(b1-3)GlcNAc,1.78
same,glycan array binding signal (z-score),GlcA(b1-6)Gal,0.693
same,glycan array binding signal (z-score),[11],1.66
same,glycan array binding signal (z-score),[12],-0.095
same,glycan array binding signal (z-score),[13],1.42
same,glycan array binding signal (z-score),[14],2.98
same,glycan array binding signal (z-score),[15],0.095
same,glycan array binding signal (z-score),Kdn(a2-6)Gal(b1-4)GlcNAc,-0.144
same,glycan array binding signal (z-score),[16],-0.231
same,glycan array binding signal (z-score),[17],-0.29
same,glycan array binding signal (z-score),[18],0.379
same,glycan array binding signal (z-score),[19],-0.219
same,glycan array binding signal (z-score),[20],-0.222
same,glycan array binding signal (z-score),[21],-0.263
same,glycan array binding signal (z-score),Neu5Gc(a2-3)Gal(b1-4)Glc,-0.252
B2,glycan array binding signal (z-score),[22],2.19
same,glycan array binding signal (z-score),[23],4.81
same,glycan array binding signal (z-score),[24],6.66
same,glycan array binding signal (z-score),[25],8.52
same,glycan array binding signal (z-score),[26],5.47
same,glycan array binding signal (z-score),[27],-0.209
same,glycan array binding signal (z-score),[28],0.041
same,glycan array binding signal (z-score),[29],-0.235
same,glycan array binding signal (z-score),Fuc(b1-3)GlcNAc,0.118
same,glycan array binding signal (z-score),GlcA(b1-3)Gal,-0.196
same,glycan array binding signal (z-score),GlcNAc(b1-6)GalNAc,-0.22
same,glycan array binding signal (z-score),GlcNAc3Prop(b1-4)GlcNAc,-0.189
same,glycan array binding signal (z-score),Man(b1-4)GlcNAc,-0.183
same,glycan array binding signal (z-score),[18],-0.233
same,glycan array binding signal (z-score),[30],-0.247
same,glycan array binding signal (z-score),Neu5Gc(a2-3)Gal(b1-4)Glc,-0.107
